# A selection: hits, their analogues and other compounds. The true share with any hit is near 0.51%.
# AddAB inh: less growth of phage-infected E. coli with AddAB. E. coli expressing H. pylori AddAB, absorbance growth. inhibition, % at 11.9 µM. 0.29% of 330,000 active. AID 435030; in the data active = inhibition above about 12%;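 also: 0% = vehicle wells of infected cells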
# E coli growth-1: counter-screen for AddAB inhibitors: E. coli growth inhibition. 0.27% of 330,000 active. AID 449728. E. coli V3065 growth, OD600 absorbance, 18 h. inhibition, % at 11.9 µM;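 active = inhibition above the campaign's mean inhibition across all tested compounds plus 3 SD, cut at about 9.9% in these data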;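 also: uninfected addAB+ strain grown without phage in ampicillin broth; 0% = DMSO wells and 100% = ciprofloxacin 0.95 µg/ml wells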
# Tat transport: inhibitors of E. coli Tat protein transport. 0.036% of 340,000 active. E. coli MC4100 TorA-mCherry Tat export, fluorescence. inhibition, % at 10 µM;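 active = mean replicate inhibition at least 50% and at least half of replicates individually reaching 50%; inconclusive = only one of the two criteria met; inactive = neither criterion met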;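 also: exported cargo escapes ClpAP degradation while cytoplasmic cargo is degraded and loses fluorescence; 0% = median of neutral control wells and 100% = median of NaSCN control wells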
# phage Ecoli inh: E. coli growth loss with phage present. AID 651602. inhibition, % at 11.9 µM. 0.26% of 360,000 active. growth absorbance; in the data active = inhibition above about 11%
# E coli growth-2: E. coli growth inhibition; Escherichia coli growth, OD600, 23 h; stronger effect = lower value; OD600 absorbance (test concentration not listed); 0.21% of 330,000 active;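 active = OD600 absorbance below the run mean of sample wells minus 3.6 SD, in any replicate, cut at about 0.56 in these data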
# AddAB confirm: growth loss of T4-infected E. coli expressing H. pylori AddAB, confirmed. AID 488942. inhibition, % at 11.9 µM. E. coli V3065 expressing H. pylori AddAB, T4 phage, OD; T4 phage with gene 2 nonsense mutations. 64% of 880 active. shares compounds with AddAB inh;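 active = mean inhibition above a set limit taken from the earlier primary screen, cut at about 13% in these data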;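 also: higher means less bacterial growth since AddAB block lets phage replicate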
# RecBCD counter: reduces growth of phage-infected RecBCD+ E. coli, AddAB inhibitor counter-screen; AID 488955; inhibition, % at 11.9 µM; E. coli V66 + mutant T4 phage, OD growth; shares compounds with AddAB inh; 73% of 880 active;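 active = mean inhibition above the mean of solvent-only control wells plus 3 SD, cut at about 4% in these data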;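 also: optical density read after an 18 h incubation at 37 °C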
# bact viab count: counter-screen for AddAB inhibitors: inhibitors of bacterial viability | inhibition, % at 11.9 µM | AID 488956 | 35% of 880 active | absorbance (AddAB counterscreen) | shares compounds with AddAB inh; in the data active = inhibition above about 25%
# RecBCD conf: growth loss of phage-infected V66 E. coli, RecBCD confirmation screen; shares compounds with phage Ecoli inh; E. coli V66 + T4 2- phage, growth OD; inhibition, % at 11.9 µM; 45% of 890 active; AID 651982;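 active = mean inhibition over triplicates exceeding the hit threshold derived in the original primary screen, cut at about 11% in these data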
# Ecoli viability: counter-screen for RecBCD inhibitors: inhibitors of bacterial viability. E. coli viability, absorbance (OD) growth. shares compounds with phage Ecoli inh. inhibition, % at 11.9 µM. 29% of 890 active. AID 651983; in the data active = inhibition above about 20%;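 also: E. coli strain V66 grown with compound alone and no phage infection; 0% = bacteria with DMSO vehicle only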
# AddAB phage OD: growth loss of phage-infected AddAB E. coli, RecBCD counter-screen. E. coli expressing H. pylori AddAB + T4 phage, OD growth; gene 2 mutant T4, recBCD-deleted host. inhibition, % at 11.9 µM. AID 651984. shares compounds with phage Ecoli inh. 45% of 890 active;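 active = mean inhibition above the solvent-only control wells' mean plus 3 SD, cut at about 22% in these data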;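 also: higher means less bacterial growth from phage killing when AddAB is blocked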
# * marks the source's active call; other numbers are inactive results; u = inconclusive; x = no result shown.
SMILES,AddAB inh,E coli growth-1,Tat transport,phage Ecoli inh,E coli growth-2,AddAB confirm,RecBCD counter,bact viab count,others
O=C(NN=Cc1ccc(Cl)cc1Cl)c1ccncc1,x,x,x,x,0.67,x,x,x,
O=C(CSc1nc2ccc(Cl)cc2[nH]1)Nc1ccc2c(c1)CCC2,4,0,2,4,x,x,x,x,
CNC[C@@H](CC1CCCCC1)NC[C@H](CC(C)C)NCCc1cccc(C(F)(F)F)c1,0,-2,6,4,x,x,x,x,
CCn1cc(C(=O)NCc2ccc3c(c2)OCO3)c(=O)c2cc(F)c(N3CCN(C)CC3)cc21,99*,98*,10,16*,0.043*,102*,29*,101*,RecBCD conf=18*;Ecoli viability=20;AddAB phage OD=102*
COc1ccc(C(=O)NCC(=O)NN=C(C)/C=C/c2ccccc2)cc1OC,x,x,x,x,0.65,x,x,x,
COc1ccc(-c2oc3c(OC)c(OC)c(OC)c(O)c3c(=O)c2OC)cc1OC,13*,8,3,12*,0.7,8,4.1*,6,RecBCD conf=4;Ecoli viability=6;AddAB phage OD=5
CC1CN(C(C)CO)C(=O)Cc2cc(NS(=O)(=O)c3cn(C)cn3)ccc2OC1CN(C)C(=O)Nc1ccc(F)cc1 (centres undefined),x,x,x,x,0.68,x,x,x,
CC1CCc2c(sc(N=Cc3cccnc3)c2C(N)=O)C1 (centres undefined),x,x,x,x,0.68,x,x,x,
CCn1cc(C(=O)OCC(=O)N(C)Cc2ccccc2)c(=O)c2ccc(C)nc21,98*,95*,-1,2,x,-3,-1,-1,
Cc1cc(C)nc(NS(=O)(=O)c2ccc(NC(=O)Cn3c(=O)oc4ccccc43)cc2)n1,0,-2,-9,3,0.71,x,x,x,
CC1=CCC(C(=O)O)(C(=O)NN=Cc2cccs2)C(c2ccc([N+](=O)[O-])cc2)C1 (centres undefined),x,x,x,x,0.69,x,x,x,
CN/S(=N\S(=O)(=O)c1ccccc1)c1ccc(C)cc1 (centres undefined),x,x,x,x,0.74,x,x,x,
Cc1ccc(S(=O)(=O)N/N=C\c2ccc([N+](=O)[O-])o2)cc1,18*,13*,-5,7,x,102*,9.5*,54*,
O=C(O)c1c[nH]c2c([N+](=O)[O-])cccc2c1=O,x,x,-21,11*,0.53,x,x,x,RecBCD conf=7;Ecoli viability=7;AddAB phage OD=19
CS(=O)(=O)c1ccc(C(=O)NC(Cc2ccccc2)c2ccccc2)cc1 (centres undefined),3,2,9,1,0.69,x,x,x,
COc1ccc2cc(C(=O)N/N=C/c3sc4ccccc4c3O)ccc2c1,10,12*,-5,23*,x,x,x,x,RecBCD conf=14*;Ecoli viability=18;AddAB phage OD=19
O=c1c2ccc(Cl)cc2nc(-c2cccc(C(F)(F)F)c2)n1O,12*,11*,-4,11*,0.78,4,7.9*,-1,RecBCD conf=0;Ecoli viability=2;AddAB phage OD=1
O=C1c2ccccc2NC(c2ccc(-c3ccc(Br)cc3)o2)N1O (centres undefined),24*,24*,-26,23*,0.62,19*,18*,17,RecBCD conf=14*;Ecoli viability=14;AddAB phage OD=15
CCOc1ccc(OCCCC(=O)ON=C(N)c2ccccc2Cl)cc1,1,-3,3,11*,0.64,x,x,x,RecBCD conf=0;Ecoli viability=0;AddAB phage OD=4
COc1ccc(/C=N\NC(=O)c2cc(O)c(O)c(O)c2)cc1COc1ccc(C(=O)OCC(C)C)cc1,15*,10*,2,12*,x,12,8.8*,8,RecBCD conf=5;Ecoli viability=9;AddAB phage OD=10
COc1ccc(N(CC(=O)Nc2cccc(C)c2C)S(=O)(=O)c2c(C)[nH]c(=O)[nH]c2=O)cc1,1,0,6,100*,0.69,x,x,x,RecBCD conf=-5;Ecoli viability=-4;AddAB phage OD=-3
CC(=NN1CCN(Cc2ccc(Cl)cc2)CC1)c1ccc([N+](=O)[O-])cc1,x,x,x,x,0.67,x,x,x,
CCCCc1ccc(NC(=O)CSc2nc3ncccc3[nH]2)cc1,4,2,-10,5,0.66,x,x,x,
O=c1c2ccccc2oc2ccccc12,x,x,x,3,x,x,x,x,
COc1ccc(C=NN(C)C2=NS(=O)(=O)c3ccccc32)cc1,x,x,x,x,0.67,x,x,x,
SMILES,AddAB inh,E coli growth-1,Tat transport,phage Ecoli inh,E coli growth-2,AddAB confirm,RecBCD counter,bact viab count,others
CCC(=O)NC(c1cc(Cl)c2cccnc2c1O)C(C)C (centres undefined),15*,17*,-3,18*,0.66,4,12*,5,RecBCD conf=5;Ecoli viability=8;AddAB phage OD=13
O=[N+]([O-])c1ccc(Cl)c2cccnc12,2,0,-3,2,0.63,x,x,x,
CCOC(=O)C(CC)Sc1nc2c(cnn2-c2ccc(F)cc2)c(=O)[nH]1 (centres undefined),1,0,2,1,0.64,x,x,x,
FC(F)(F)c1cccc(NC(=S)NCC2COc3ccccc3O2)c1 (centres undefined),5,5,-7,12*,0.62,x,x,x,RecBCD conf=7;Ecoli viability=8;AddAB phage OD=7
O=C1CN(/N=C/c2ccc([N+](=O)[O-])o2)C(=O)N1,99*,99*,x,77*,x,100*,40*,101*,RecBCD conf=49*;Ecoli viability=72*;AddAB phage OD=100*
CC(=NNC(=O)CCC(=O)Nc1ccccc1)c1cccs1,x,x,x,x,0.71,x,x,x,
CCn1cc(C(=O)NCCc2ccccc2)c(=O)c2cc(F)c(N3CCN(C)CC3)cc21,21*,13*,7,2,0.6,71*,0,22,
COc1cc(CN2CCCCCC2)cc(OC)c1OC,3,0,2,2,0.67,x,x,x,
Cc1cccc(C(=O)ON=C2CCSc3ccc(C)cc32)c1,x,x,x,x,0.71,x,x,x,
Cc1cc(C)cc(C(O)c2ncc(-c3ccc4ccccc4c3)[nH]2)c1 (centres undefined),x,x,x,18*,x,x,x,x,RecBCD conf=12*;Ecoli viability=15;AddAB phage OD=26*
Cc1cc(C)cc(NC(=O)c2ccc([N+](=O)[O-])o2)c1,x,x,-5,10,0.56,x,x,x,
CCNC(=S)NN=Cc1ccc(C#N)cc1,x,x,x,x,0.66,x,x,x,
Cc1nc2ccc(C(=O)N/N=C/c3cc([N+](=O)[O-])ccc3O)cc2[nH]1,19*,17*,-2,17*,x,8,14*,12,RecBCD conf=4;Ecoli viability=9;AddAB phage OD=12
O=S(=O)(Nc1ncccn1)c1ccc(NC(=S)Nc2ccccc2Cl)cc1,7,3,-10,11*,x,x,x,x,RecBCD conf=0;Ecoli viability=-2;AddAB phage OD=6
CCN(CC)N=Nc1[nH]nc2nc(C)cc(C)c12,35*,87*,25,14*,0.56*,93*,9.3*,51*,RecBCD conf=10;Ecoli viability=10;AddAB phage OD=76*
C[C@]12C(=O)N(c3ccc(Cl)cc3)C(=O)N1C1c3ccccc3OCC1C2c1ccccc1 (some centres undefined),x,x,x,x,0.67,x,x,x,
CC1CCC(=O)N(CCC(N=[N+]=[N-])c2ccccc2)CC1 (centres undefined),x,x,x,x,0.71,x,x,x,
COc1ccc(CCNC(=O)C2CCN(S(=O)(=O)c3ccc(SC)cc3)CC2)cc1,4,-3,9,17*,0.71,x,x,x,RecBCD conf=-1;Ecoli viability=-2;AddAB phage OD=-4
